Pf Dd2 growth = blocks in vitro growth of P. falciparum Dd2. Potency, µM (doses to about 28.9 µM), for inactives: top-dose activity, negative = inhibition, most hits filed as inhibitors. P. falciparum Dd2 growth, SYBR Green, 72 h. actives 4.3% (n = 120,000); active = well fitted inhibition curve with a large enough effect;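 note: plate controls were DMSO vehicle for no effect and reference drug for full effect; nearly all actives have a fitted effect of over 65% in size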
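Readout: SYBR Green fluorescence, 485 nm excitation, 535 nm emission, after ~16 h lysis at 37C. Before that, Dd2-infected red cells (2.5% hematocrit) grew 72 h with compound, 29 uM top final concentration.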
* hit, by the source's call; i = inactive; [ ] = another dose, or the depositor's remark. This excerpt belongs to a sample that is enriched for hits. Potency is the fitted concentration of half-maximal effect.

SMILES | Pf Dd2 growth
Cc1cccc(OCc2ccc(-c3nc(C#N)c(NCc4cccnc4)o3)o2)c1 | 7.9µM*
COCCN1C(=O)CS(=O)(=O)C12CCN(C(=O)c1ccc(C)cc1)CC2 | 5%
CCC1=C(C(=O)OC)C(c2ccccc2)N2C(CC(=O)NCC3CC3)=CSC2=N1 (stereo not drawn) | -3%
O=C(C1CC1)N1CCc2nc(-c3ccc(Cl)cc3)nc(-c3ccccc3)c2C1 | i
CCN1CCN(c2cc(C)c3cc(NC(=O)c4ccc(OC)c(OC)c4)ccc3n2)CC1 | 2.8µM*
O[C@]12CCNC[C@H]1CN(Cc1ccc(C(F)(F)F)cc1F)CC2 | -27%
CC1=C[C@@H](CN2CCC(C(N)=O)CC2)[C@H](C(C)C)C[C@H]1Cc1nnc(C)o1 | i
COCc1ccc2c(c1)c(OC(C)(C)C(=O)NCC1CC1)nn2Cc1ccccc1 | 4.5µM*
O=C1CCC(CNC(=O)c2nc(-c3ccccc3)cc3[nH]ccc23)N1 (stereo not drawn) | 3%[44.1 µM]
Cc1ccc(CNC(=O)c2ccc3c(c2)CN(Cc2cccc(F)c2F)CCO3)cc1 | -14%
Cn1ccnc1CNC(=O)C[C@@H]1C[C@H]2O[C@H](CNCc3ccncc3F)[C@@H](O)[C@H]2O1 | -2%[44.1 µM]
CCOc1ccc(CN2C(=O)c3ccccc3Sc3ccc(C(=O)NCc4ccc5c(c4)OCO5)cc32)cc1 | 10µM*
O=C1CCN(C(=O)Cc2cccnc2)CCCC(c2nc(-c3cccnc3)no2)CCN1 (stereo not drawn) | i
CS(=O)(=O)N1C[C@H]2CCN(Cc3cc(Cl)ccc3F)C[C@H]21 | -1%
Cc1c(C(=O)N(C)Cc2cc(-c3ccccc3)no2)oc2c(F)cccc12 | -8%
O=C(Cn1cccc1-c1nc(-c2ccc(F)cc2)no1)Nc1ccc(Cl)cc1 | 144%
CS(=O)(=O)N1CCC(C2CCN(C(=O)NC3CCCC3)C2)CC1 (stereo not drawn) | -14%
COc1ccc(-n2nc(C(=O)Nc3cccc(C)n3)c3c4ccccc4n(C)c3c2=O)cc1 | i
O=C(c1ccccc1)N1CCCC(c2nn(-c3ccc(F)cc3)c(=O)[nH]2)C1 (stereo not drawn) | 5%
O=C1Cc2c(-c3cccc(C(F)(F)F)c3)n[nH]c2CN1Cc1ccccc1 | i
COc1ccc(NC(=O)c2ccco2)cc1NC(=O)c1c(OC)cccc1OC | 8%
Oc1ccccc1CN(CCN1CCCCC1)CC1CCCN(C2CCCC2)C1 (stereo not drawn) | i
COCCNC(=O)C[C@@H]1C[C@@H](C(C)C)[C@H](CNC(=O)c2cnccn2)C=C1C | 2%[44.1 µM]
CN(C)c1nc(-c2ccncc2)nc2c1CCN(C(=O)Cc1n[nH]c(=O)[nH]1)C2 | -20%
COc1cccc(N2C(=O)NC(=NC3CCCCC3)C23CCN(Cc2cccn2C)CC3)c1 | -20%
SMILES | Pf Dd2 growth
O=[S+]([O-])(NCC1CN(Cc2ccncc2Cl)CC12CN(c1ccccc1)C2)c1ccccc1 (stereo not drawn) | -20%
CCc1nc(-c2c3n(c(=O)n(CC(=O)Nc4ccc(F)cc4)c2=O)CCCCC3)no1 | 1%
Cc1ccccc1C(=O)N1C[C@@H](COCC2CC2)[C@H](c2ccncc2)C1 | -23%
COc1cc(-c2noc(-c3ncn4c3COC(c3ccc(F)cc3)C4)n2)cc(OC)c1OC (stereo not drawn) | 11µM*
CC(C)NS(=O)(=O)c1cc(C(=O)O)cc(-c2ccc(C(=O)N(C)C)cc2)c1 | -5%
COc1cccc(C(=O)N2CCC3(CC2)N=C(c2ccc(Cl)cc2)NO3)c1 | i
CC(C)c1nc2c(c(-c3ccc(O)cc3)n1)CCN(CC1CCCCC1)CC2 | 1.1µM*
Cc1ccc(C(=O)N2CCC3(CC2)CC(OCC2CC2)CCO3)cn1 (stereo not drawn) | -1%
O=S(=O)(NC[C@H]1C[C@@H]2CCN1C[C@@H]2CN1CCN(c2ncccn2)CC1)c1ccc(Cl)cc1 | -23%
COc1ccc(CC(=O)N2CC[C@H]3CC(=O)N(CCN4CCOCC4)CC[C@H]3C2)cc1 | -10%[44.1 µM]
CCNC(=O)c1ccc(CSc2nc3ccncc3n2Cc2ccc(F)cc2)cc1 | 7.9µM*
O=C(c1ccccc1-c1nn[nH]n1)N1CCOCC(O)(CN2CCCC2)C1 (stereo not drawn) | -2%
Cc1noc([C@H]2CCN(Cc3ccc(F)c(F)c3)C[C@H]2NC(=O)C2CC2)n1 | i[5.79 µM]
Brc1ccc(-c2nc3ccccn3c2Nc2ccc3c(c2)OCCO3)o1 | 13µM*
O=C(CCC[C@@H]1[C@H]2CCCN3CCC[C@@H](CN1C(=O)c1cccnc1)[C@@H]23)NCCc1ccccn1 | -10%
Cc1ccc(/C=C/c2onc(C)c2S(=O)(=O)N2CCC(C(=O)N3CCN(c4cc(C)ccc4C)CC3)CC2)cc1 | 8.9µM*
Cc1nn(-c2ccccn2)c(C)c1[C@@H]1C=C[C@@H](NC(=O)CC(C)(C)CC(=O)O)C1 | i
O=[S+]([O-])(c1cccs1)N1CCc2nc(C3CC3)nc(-c3ccc(Cl)cc3)c2CC1 | 4µM*
COCCNC(=O)[C@@H]1C[C@H](Oc2ccccc2)CN1C(=O)c1ccc2ncccc2c1 | 6%
COc1ccc(-c2ccnc(N[C@H]3CO[C@H]4[C@@H]3OC[C@@H]4NC(=O)Nc3cccc(C#N)c3)n2)cc1 | -29%
CCn1nccc1C(=O)N1CCC(N2C(=O)C3(CCCCC3)C2c2ccncc2)CC1 (stereo not drawn) | i
CCO[C@H]1CN(C(=O)c2ccc(-c3noc(C4CC4)n3)cc2)C[C@@H]1O | 0%
Cc1noc(C)c1CC(=O)NCC12CCC=C1NC(=O)CC2 (stereo not drawn) | 12%
Cc1ccc([S+](=O)([O-])N2CCC(c3nn(C)c(=O)[nH]3)CC2)cc1 | -4%
C#CCNC(=O)C1CN(c2ccccc2)C(=O)N1 (stereo not drawn) | 1%[44.1 µM]
SMILES | Pf Dd2 growth
CN(Cc1cccnc1)C1CN(C(=O)C2CCCCC2)C1 | 0%
COCCC1(NC(=O)C2CC2)CCN(C(=O)C2(c3ccccc3)CC2)CC1 | -22%
COc1cc(CN2CCc3nn(C)c(=O)n3CC2)ccc1OC(C)C | 23%
O=C(Nc1ccc(F)c(Cl)c1)c1cc(S(=O)(=O)N2CCCc3ccccc32)ccc1F | 10µM*
CC(=O)N[C@H]1C[C@@H](Cc2cc(CN3CCCCC3)on2)C1(C)C | 22µM*
CNC(=O)CCn1ncc2cc(OC3CCc4cccc(-c5ccc(O)c(F)c5)c43)ccc21 (stereo not drawn) | i
COc1ccc(CCc2nc(-c3nnn4c3COC(c3ccc(Cl)cc3)C4)no2)cc1 (stereo not drawn) | 53%
O=C(c1ccsc1)N1CCC2(CC1)CC(N(Cc1ccccc1)C1CC1)CCO2 (stereo not drawn) | -28%
Cc1nsc(NC(=O)N2CCCC2C)n1 (stereo not drawn) | 2%
O=S(=O)(c1cccnc1)N1CCc2onc(-c3cccc4ccccc34)c2C1 | -17%
CC1=NOC2(CCN(Cc3ccc(F)cc3)CC2)C1 | i
O=C1C(N2CCN(S(=O)(=O)Cc3ccccc3Cl)CC2)CCN1Cc1cccnc1 (stereo not drawn) | 11%
COc1cc(C)ccc1OCCSc1nc2ccc(NC(=O)c3ccco3)cc2s1 | 4.5µM*
Cc1cccc(C(=O)Nc2cc(-c3nc4cccnc4s3)ccc2C)c1 | 4%
CCOC(=O)CCNC(=O)N1c2ccccc2CC1c1nc(C2CC2)no1 (stereo not drawn) | i[5.79 µM]
CN1C(=O)COC[C@@H]1[C@H](O)c1ccc(NC(=O)CC(C)(C)C)cc1 | -12%[44.1 µM]
O=C(CCCn1cnc2ccccc2c1=O)N1CCCC2(CCNCC2)CC1 | -26%
COc1cc(NC(=O)c2oc3c(c2C)-c2nn(Cc4cccc(Cl)c4)cc2CC3)cc(OC)c1 | -28%
